Screening results from PubChem.
Pf growth 96h – P. falciparum growth inhibition at 96 hours; P. falciparum luciferase reporter growth, 96 h; Potency, µM (highest dose often 28.7 µM), for the others: at the top dose activity change, negative = inhibition, hits mostly inhibitors; hit rate 6.9% among 320,000; AID 504834; further: on the % scale 0 is the no-effect control and ±100 the full control effect
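Plates of compound plus infected erythrocytes (2% hematocrit, 0.05% parasitemia final) incubate 96 hours, 37 C, 5% CO2. Detection reagent added; reduced luminescence from the parasites' luciferase reporter flags inhibition.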
NS1 function inh – inhibitors of influenza NS1 protein function; Potency, µM (doses to about 46.1 µM), for inactives: top-dose activity, positive = more growth; hit rate 0.4% among 270,000; AID 2326; calls by dose curve; further: actives are rising curves; nearly all actives have a fitted effect of over 50% in size
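Compounds were scored for reversing the slow growth caused by influenza A NS1 in S. cerevisiae, measured by optical density at 600 nm. Assay medium contained 2% galactose at pH 6.0; NS1-free yeast of the same strain were the positive control.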
Pf growth 48h – inhibits P. falciparum growth in the first generation, 48 h; P. falciparum luciferase growth in erythrocytes, 48 h; Potency, µM (titrated, usually from 28.7 µM), for inactives: at the highest dose activity change, negative = inhibition, hits mostly inhibitors; hit rate 5.9% among 310,000; further: on the % scale 0 is the no-effect control and ±100 the full control effect
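Firefly luciferase activity from engineered P. falciparum reports growth; inhibitors lower the luminescent signal. Cultures contained 2% hematocrit erythrocytes at 0.1% final parasitemia.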
RE007 growth inh – less growth of the S. pombe RE007 Vpr strain | S. pombe RE007 Vpr strain, BacTiter-Glo ATP luminescence, 24 h | Potency, µM (doses to about 92.2 µM), inactives show at the top dose activity change, negative = less growth, hits mostly inhibitors | hit rate 0.21% among 360,000 | AID 651644; active means well fitted falling curve with a large enough effect; inconclusive means small, poorly fitted or top-dose-only effect; inactive means no such curve, though single readings can be large or run the other way; further: on the % scale 0 is the no-effect control and ±100 the full control effect; nearly all actives have a fitted effect of over 50% in size
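Fission yeast strain RE007, carrying one chromosomally integrated HIV-1 vpr copy, was seeded at OD 0.01 in PMG+AL medium with 23 nL pinned compound. After 24 h at 30 °C and 99% humidity, viability was read by BacTiter-Glo luminescence.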
SARS PLpro yeast – inhibitors of SARS-CoV papain-like protease in yeast; S. cerevisiae expressing SARS-CoV PLpro, growth rescue; Potency, µM (top dose mostly 32.9 µM), without a hit: at the top dose activity, positive = growth rescue, most hits filed as activators; hit rate 0.19% among 330,000; calls by dose curve; further: 0% is about no effect; nearly all actives have a fitted effect of over 55% in size
Active calls of the source: *; ? = inconclusive; / = no result shown. Sampled rows, rich in hits. Any-hit rate of the full collection: about 9.5%. Unless noted, the call rests on the fitted dose curve; in most records, active means well fitted inhibition curve with a large enough effect; inconclusive means small, poorly fitted or top-dose-only effect, or another doubt; inactive means no such curve, though single readings can be large or run the other way. Potency means the concentration at half of the fitted maximal effect.

SMILES | Pf growth 96h | NS1 function inh | Pf growth 48h | RE007 growth inh | SARS PLpro yeast
COc1ccc(S(=O)(=O)N2CCOCC2)cc1NC(=O)Cc1ccc2c(c1)OCCO2 | -48% | / | ? | 5% | 12%
C[C@@H]1NCC[C@H](CC(=O)O)[C@H]1CC(=O)O | / | 1% | / | / | /
O=C(OCC(=O)N1CCN(c2ccccc2)CC1)c1ncc(Cl)c(Cl)c1Cl | 29% | / | -11% | -16% | /
CCCCCOc1ccc(C2C(C(=O)c3ccc(C)o3)=C(O)C(=O)N2c2cc(C)on2)cc1 (stereo not drawn) | ? | 8% | -12% | 1% | -1%
N=c1ccn2c(n1)O[C@H]1[C@@H](O)[C@@H](CO)O[C@H]12 | / | -5% | / | / | /
COc1ccc(-c2noc(CCC(=O)Nc3ccc(C)c(C)c3)n2)cc1 | / | -15% | -13% | -6% | 2%
O=[N+]([O-])c1ccc(C(O)C[n+]2ccccc2)cc1 (stereo not drawn) | 7.4µM* | 0% | -18% | -19% | -2%
Cc1ccc(C(=O)Nc2ccccc2C(=O)N2CCCC(C)C2)cc1 (stereo not drawn) | 0% | -7% | -7% | -1% | /
C/C=C\C(=O)Nc1cccc(C2=NOC3(C2)C[C@@H](C(N)=O)N(C(=O)c2ccc(Cl)cc2)C3)c1 (stereo partly drawn) | -16% | -6% | 17% | -14% | 2%
CC1(C(=O)Nc2cccnc2)Cc2c(-c3ccc4c(c3)OCO4)ccnc2O1 (stereo not drawn) | / | / | / | 14% | /
COc1ccc(C(=O)NC(=S)NCc2cccnc2)cc1Br | 16% | -3% | -25% | -8% | 15%
Cc1cc(C(=O)CN2C(=O)NC3(CCCc4sccc43)C2=O)c(C)n1-c1ccc(Cl)cc1 (stereo not drawn) | ? | 7% | 9.3µM* | -6% | 0%
O=C(NCC1COc2ccccc2O1)c1ccc(NC(=O)C(c2ccccc2)c2ccccc2)cc1 (stereo not drawn) | ? | 16% | 9.3µM* | 16% | 7%
CCC(C)NC(=O)CSc1nnc(-c2cc(-c3ccc(C)cc3)nc3ccccc23)n1N (stereo not drawn) | 12µM* | 5% | / | 7% | 1%
CC(C)COc1ccc(C(=O)NCc2ccco2)cc1 | / | -45% | 12µM* | 11% | -2%
CCOC(=O)N1CCN(C(=O)CSC2=NS(=O)(=O)c3cc(F)ccc3N2)CC1 | -1% | / | ? | 2% | 7%
COc1cc(CN2CC(=O)N(c3ccc(C)c(C)c3)C2=S)cc(OC)c1OC | 13% | 12% | 1µM* | 9% | -6%
CCOCCCNC(=O)c1ccc2c(=O)n(Cc3ccc(OC)cc3)c(=O)[nH]c2c1 | 56% | / | 5.9µM* | 6% | 1%
O=C(NCc1ccco1)C1CCN(c2nc3ccccc3n2Cc2ccc(F)cc2)CC1 | 10µM* | -58% | / | -4% | -2%
CN(C)c1ccc(C(=O)C(=O)c2ccccc2)cc1 | ? | -5% | 52% | 6% | -3%
COCCNC(=S)N/N=C(\C)c1ccccc1O | ? | -2% | 2.9µM* | -20% | 9%
Cc1cccc(-n2cnc3c(c2=O)c2nc4ccccc4nc2n3Cc2ccco2)c1 | 84% | 13% | ? | -9% | -4%
Cc1ccc(NC(=O)c2cc(NC(=O)CCC(=O)O)ccc2N2CCCCC2)cc1 | ? | 21% | -21% | 4% | 1%
COc1ccc(OC)c(C(c2nnnn2Cc2ccccc2)N2CCN(C3CCCCC3)CC2)c1 (stereo not drawn) | -16% | -8% | 10µM* | 19% | 3%
COc1cccc(/C(O)=C2\C(=O)C(=O)N(c3ccccn3)C2c2ccccc2OC)c1 (stereo not drawn) | 5.2µM* | -1% | 8% | -5% | -8%
SMILES | Pf growth 96h | NS1 function inh | Pf growth 48h | RE007 growth inh | SARS PLpro yeast
COc1ccc(C(=O)Nc2c(N)nc(SCC(=O)Nc3ccc(NC(C)=O)cc3)[nH]c2=O)cc1 | 2.6µM* | 9% | 10µM* | 2% | 3%
CCCn1c(N)c(N(CCOC)C(=O)c2ccc(S(=O)(=O)N3CCOCC3)cc2)c(=O)[nH]c1=O | / | / | / | -18% | /
O=C(NCc1ccc(F)cc1)c1ccc(S(=O)(=O)N2CCCC2)cc1 | / | / | / | 6% | /
COc1cc(OC)c2ccc(=O)oc2c1C(CC(=O)N1CCCC1)c1ccc2c(c1)OCO2 (stereo not drawn) | ? | 1% | 9.3µM* | -18% | 0%
COc1ccc(/C=C/C(=O)c2nc3ccccc3n2CC(=O)c2ccc(OC)cc2)cc1 | -186% | 21% | 10µM* | 10% | 2%
O=C(O)C(C1CCCCC1)C1(O)CCCC1 (stereo not drawn) | / | / | / | -6% | /
